Compound activity as filed in PubChem.
Hsp90 Hop PPI: qHTS Assay for Disrupters of an Hsp90 Co-Chaperone Interaction. Hsp90 C-terminal peptide / TPR2A (Hop) interaction, human. AID 595, 2007. AlphaScreen TPR2A-His6 binding biotin-Hsp90 C-terminal peptide. Potency, µM (doses to about 57 µM). 71,000 tested, 0.44% active; active = well fitted curve in either direction with a large enough effect; inconclusive = small, poorly fitted or top-dose-only effect, or another doubt
GBA activity: Glucocerebrosidase; Lysosomal acid glucosylceramidase (Homo sapiens), P04062; purified enzyme, resorufin glucoside fluorescence (screen aimed at inhibitors), 20 min; Potency, µM; 48,000 tested, 1.1% active; in the data active = potency below about 15 µM; inconclusive = mostly about 16 µM to 33 µM;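 note: the screen sought inhibitors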
Target sequence (P04062 whole entry, looked up): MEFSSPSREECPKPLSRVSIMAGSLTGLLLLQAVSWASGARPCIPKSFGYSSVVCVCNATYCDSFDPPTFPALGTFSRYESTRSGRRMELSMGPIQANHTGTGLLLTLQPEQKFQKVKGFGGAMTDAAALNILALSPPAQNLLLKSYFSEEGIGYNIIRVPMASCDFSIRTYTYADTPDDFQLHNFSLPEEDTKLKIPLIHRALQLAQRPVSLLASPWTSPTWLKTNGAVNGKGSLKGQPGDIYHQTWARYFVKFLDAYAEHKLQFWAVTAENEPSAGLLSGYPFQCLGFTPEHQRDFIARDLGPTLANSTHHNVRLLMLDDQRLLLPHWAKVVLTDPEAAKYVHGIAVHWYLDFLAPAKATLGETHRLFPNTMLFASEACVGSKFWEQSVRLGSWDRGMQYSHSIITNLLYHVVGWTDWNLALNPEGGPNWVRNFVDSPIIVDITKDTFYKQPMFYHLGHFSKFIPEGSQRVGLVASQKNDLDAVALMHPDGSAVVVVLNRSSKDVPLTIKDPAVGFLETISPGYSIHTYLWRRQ
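Wild-type enzyme at 0.2 nM final in 50mM citric acid/KH2PO4, 10mM sodium taurocholate, 0.01% tween-20, pH 5.9, with resorufin beta-D-glucopyranoside at 30 uM final. Compounds titrated, 20 min at RT, red fluorescence read; AC50 from titration.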
HBB splice mod: qHTS Assay for Modulators of Hemoglobin Beta Chain Splicing; Potency, µM (titrated, usually from 46.1 µM), hits mostly activators; HBB splicing reporter cell assay, activation; EGFP reporter with mutant IVS2-654 intron; response scale: normalised to 500 nM splice-correcting PNA; 65,000 tested, 0.06% active
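HeLa cells stably expressing EGFP interrupted by mutant beta-globin intron 2 (IVS2-654), 500/well in 2% FCS. Treated with compound for 2 days at 37C. Splicing correction scored as total well GFP intensity (488 nm excitation, 500-520 nm emission); 500 nM antisense PNA served as control.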
UbGFP stabilizer: Ubiquitin-GFP Assay; AID 526, 2006; Potency, µM (highest dose often 45.9 µM), hits mostly activators; Ubiquitin-GFP reporter cells, proteasome inhibition, GFP fluorescence; response scale: untreated = 0%, 10 µM MG-132 = 100%; 67,000 tested, under 10 active; active = well fitted activation curve with a large enough effect, not every such curve was filed as active; inconclusive = small, poorly fitted or top-dose-only effect, or another doubt; inactive = no such curve, though single readings can be large or run the other way
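U2OS cells stably expressing ubiquitin(G76V)-GFP, seeded overnight in 0.5% FBS medium, were exposed to compounds (qHTS, 46 uM to 2.9 nM) for 4 hr at 37 °C. GFP-positive cells were counted by laser cytometry (488 ex/515 em), normalized between basal and 10 uM MG-132.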
USP2a inhib: qHTS Assay for Inhibitors of Ubiquitin-specific Protease USP2a; Ubiquitin carboxyl-terminal hydrolase 2 (Homo sapiens), O75604; USP2a enzymatic assay, qHTS inhibition; Potency, µM (doses to about 38.3 µM), most hits filed as inhibitors; 60,000 tested, 0.1% active; note: nearly all actives have a fitted effect of over 60% in size
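Inhibition is measured in a cell-free coupled assay with 20 nM USP2 core, 20 nM Ub-PLA2 and 20 uM NBD C6-HPC, 2.5 h incubation. Activity normalized to NEM control.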
Epigenetic mod: qHTS Assay for Epigenetic Modulators; 68,000 tested, 0.09% active; Potency, µM (titrated, usually from 46.1 µM); AID 597, 2007; mouse C127i GFP locus derepression, cytometry, 30 h
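Locus derepression in mouse mammary C127i cells whose integrated CMV-GFP reporter is normally silent; GFP expression after 30 h compound treatment was quantified by counting fluorescent cells.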
Large screens that a line does not name were inactive; ! = not active in a repeat. Most compounds without a hit are left out; they make up all but 1.1% or so of the library. Unless noted, calls come from the whole dose curve; as a rule, active = well fitted curve in the direction sought with a large enough effect; inconclusive = small, poorly fitted or top-dose-only effect, or another doubt; inactive = no such curve, though single readings can be large; an effect the other way counts as inactive or inconclusive.

CNC(=O)C1CC(=O)N(c2ccc(F)c(Cl)c2)C1 (stereo not drawn)	none
N#Cc1c(N2CCCC2)nc(N)c2c(N)nc(N3CCCC3)cc12	Hsp90 Hop PPI 25.1µM (no result: GBA activity)
CN1CC[C@@]2(CCN3CCc4c(oc5ccccc45)[C@@H]3C2)N(C)C1=O	none (no result: GBA activity)
Cc1c(N=C=O)cccc1N=C=O	none (no result: GBA activity, UbGFP stabilizer, USP2a inhib, Epigenetic mod)
NCCNCCNCCN	Hsp90 Hop PPI 6.3µM (no result: GBA activity, UbGFP stabilizer, USP2a inhib, Epigenetic mod)
CN1CCc2nc(SCCOc3ccccc3)c(C#N)cc2C1	GBA activity 10, Epigenetic mod inconclusive
CCSc1nc(-c2ccc(OC)cc2)ccc1C#N	Hsp90 Hop PPI 25.1µM (no result: HBB splice mod)
CC(=O)Nc1ccc(S(=O)(=O)N2CCN(c3cc(C)nc4ccccc34)CC2)cc1	GBA activity 11 (no result: HBB splice mod)
CC(=O)N1CCC2(CCN(Cc3nccs3)CC2)CC1	none (no result: GBA activity)
Cc1cc(N2CCOCC2)nc2ccc(NC(=O)CCC(=O)N3CCCC(C)C3)cc12 (stereo not drawn)	GBA activity 1.2
Fc1c(F)c(F)c(CSc2nc3ccccc3[nH]2)c(F)c1F	Hsp90 Hop PPI 4µM (no result: GBA activity)
COc1cccc(C(=O)Nc2ccc3nc(N4CCN(c5ncccn5)CC4)cc(C)c3c2)c1OC	Hsp90 Hop PPI inconclusive, GBA activity 8.7
COc1cccc2c1[C@@H]1CN(CCCCn3c(=O)[nH]c4c(sc5ncc(-c6ccccc6)nc54)c3=O)C[C@H]1CO2	Hsp90 Hop PPI inconclusive (no result: GBA activity)
S=C([S-])NCCNC(=S)[S-].[Zn+2]	Hsp90 Hop PPI 15.8µM (no result: GBA activity, UbGFP stabilizer, USP2a inhib, Epigenetic mod)
O=C(OC1Cc2c(O)cc(O)cc2OC1c1cc(O)c(O)c(O)c1-c1c(C2Oc3cc(O)cc(O)c3CC2O)cc(O)c(O)c1O)c1cc(O)c(O)c(O)c1 (stereo not drawn)	USP2a inhib 10µM (no result: Hsp90 Hop PPI, GBA activity, HBB splice mod, UbGFP stabilizer, Epigenetic mod)
O=c1c2ccccc2oc2cc(O)c([C@@H]3COC[C@@H](CO)[C@@H](O)[C@@H](O)[C@H]3O)c(O)c12	none (no result: GBA activity, HBB splice mod, USP2a inhib)
CN1CCN(c2ncc3nc(-c4ccccc4)c(=O)n(CCc4ccccc4)c3n2)CC1	Hsp90 Hop PPI inconclusive (no result: GBA activity)
CCOc1ccccc1C(=O)Nc1ccc2nc(N3CCN(c4ncccn4)CC3)cc(C)c2c1	none
COc1ncc2nc(-c3cn(C)c4ccccc34)c(=O)n(C)c2n1	none (no result: GBA activity)
Cc1ccc(S(=O)(=O)c2c(C)nn(C(C)(C)C)c2OC(=O)c2ccc(Br)o2)cc1	GBA activity 12.5
COc1cc(C2c3cc4c(cc3C(OC3OC5COC(C)O[C@@H]5C(O)C3O)C3COC(=O)C23)OCO4)cc(OC)c1O (stereo partly drawn)	none (no result: Hsp90 Hop PPI, GBA activity, HBB splice mod, UbGFP stabilizer, Epigenetic mod)
CCOC(=O)C1CCN(c2ncnc3c2[nH]c2cccc(OC)c23)CC1	none
C=CCn1cnc2c(c1=O)c1nc3ccccc3nc1n2/N=C/c1cc(OC)c(OC)c(OC)c1	none
CC1CCN(CC[S-])CC1.O.O.[Cl][Pt]	Hsp90 Hop PPI inconclusive, UbGFP stabilizer inconclusive (no result: GBA activity, USP2a inhib)
Cc1noc(C)c1S(=O)(=O)Nc1ccc(C(=O)NC2CCCCCC2)cc1	GBA activity 5.8
CCCC1(C(=O)OC)C=C2C(=C(c3ccccc3)C(=O)C2C)CN1 (stereo not drawn)	none (no result: GBA activity, UbGFP stabilizer, USP2a inhib, Epigenetic mod)
CCC(=O)Nc1ccc(S(=O)(=O)Nc2cccnc2)cc1	none
COc1ccccc1NC(=O)CN1CCN(CC(=O)Nc2ccc(OCc3ccccc3)cc2)CC1	GBA activity 10
CCCCCC(=O)Nc1ccc(N2CCN(CC)CC2)c(Cl)c1	GBA activity 0.7
CCN(CC)S(=O)(=O)c1ccc2c(c1)c(=O)c(C(=O)NCCN(C)CCc1ccccc1)cn2C	Hsp90 Hop PPI inconclusive, GBA activity 5.6, Epigenetic mod inconclusive
CCOC(=O)CC(=O)CSc1nc2ccc(C)cc2cc1C#N	GBA activity 13 (no result: USP2a inhib)
CC(=O)O[C@H]1CC[C@]2(C)C(=CC[C@H]3[C@H]4C[C@H]5O[C@]6(CC[C@H](C)CN6)[C@H](C)[C@@H]5[C@]4(C)CC[C@@H]32)C1	none (no result: GBA activity, USP2a inhib)
O=C(CN(CCCN1CCOCC1)C(=O)Cn1nnc(-c2ccc(F)cc2)n1)NC1CCCCC1	GBA activity 4 (no result: USP2a inhib)
CCCc1nc2ccccc2c(C(=O)OC2CCOC2=O)c1CC (stereo not drawn)	GBA activity 12
CN(CCNC(=O)C1CC(=O)N(c2ccc(F)c(Cl)c2)C1)Cc1ccccc1 (stereo not drawn)	GBA activity 15.4
C=CCn1c(NC(=O)c2ccccc2)c(C#N)c2nc3ccccc3nc21	HBB splice mod 25µM
Cc1ccc2cc(C#N)c(NCc3ccco3)nc2c1	GBA activity 12 (no result: HBB splice mod)
COc1ccc(C)cc1NC(=O)CCC(=O)Nc1ccc2nc(N3CCN(C)CC3)cc(C)c2c1	GBA activity 9.5
CC(=O)Oc1c(C)c(C)c2c(c1C)CCC(C)(CCCC(C)CCCC(C)CCCC(C)C)O2 (stereo not drawn)	none (no result: Hsp90 Hop PPI, GBA activity, HBB splice mod, UbGFP stabilizer, Epigenetic mod)
